From PubChem
Pf growth 48h = inhibits P. falciparum growth in the first generation, 48 h; P. falciparum luciferase growth in erythrocytes, 48 h; Potency, µM (highest dose often 28.7 µM), for inactives: at the top dose activity change, negative = inhibition, usual class: inhibitors; 310,000 tested, 5.9% active; AID 504832; also: % is scaled to controls: 0 for no effect and ±100 for the full control effect
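In quantitative HTS format, infected erythrocytes bearing luciferase-reporter parasites were treated for a single generation at 37 C. Luminescence after adding detection reagent served as the growth measure.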
NS1 function inh = influenza NS1 inhibition; AID 2326; Potency, µM (titrated, usually from 46.1 µM), inactives show at the top dose activity, positive = more growth; 270,000 tested, 0.4% active; calls by dose curve; also: actives are rising curves; nearly all actives have a fitted effect of over 50% in size
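In this qHTS, NS1 from influenza A is expressed in budding yeast, where it slows growth. Cells are switched from glucose to 2% galactose medium (pH 6.0, -URA), treated with compound, and growth recovery is read at OD600.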
RE007 growth inh = less growth of the S. pombe RE007 Vpr strain; S. pombe RE007 Vpr strain, BacTiter-Glo ATP luminescence, 24 h; Potency, µM (series often up to 92.2 µM), for inactives: at the top dose activity change, negative = less growth, actives largely listed as inhibitors; 360,000 tested, 0.21% active; AID 651644; active = well fitted falling curve with a large enough effect; inconclusive = small, poorly fitted or top-dose-only effect; inactive = no such curve, though single readings can be large or run the other way; also: % is scaled to controls: 0 for no effect and ±100 for the full control effect; nearly all actives have a fitted effect of over 50% in size
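Fission yeast RE007 carrying one integrated HIV-1 vpr copy, seeded at OD 0.01 in PMG+AL medium with 23 nL pinned compound. Grown 24 h at 30 degrees; viability read by BacTiter-Glo luminescence after 5 min.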
Pf growth 96h = P. falciparum growth inhibition at 96 hour, primary screen for plastid delayed-death inhibitors; 320,000 tested, 6.9% active; Potency, µM (titrated, usually from 28.7 µM), inactives show at the highest dose activity change, negative = inhibition, most hits filed as inhibitors; AID 504834; P. falciparum luciferase reporter growth, 96 h; also: % is scaled to controls: 0 for no effect and ±100 for the full control effect
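Two-generation exposure (96 h) targets delayed-death phenotype. Reporter parasites carrying integrated firefly luciferase, in red cells at 2% hematocrit and 0.05% parasitemia final, kept at 37 C, 5% CO2; luminescence loss indicates inhibition.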
SARS PLP yeast = SARS-CoV PLP inhibition in yeast; S. cerevisiae expressing SARS-CoV PLpro, growth rescue; Potency, µM (series often up to 32.9 µM), without a hit: top-dose activity, positive = growth rescue, most hits filed as activators; 330,000 tested, 0.19% active; calls by dose curve; also: 0% is about no effect; nearly all actives have a fitted effect of over 55% in size
The depositor's hits bear a star; ? = inconclusive; nt = no result shown; ! = not active in a repeat; [ ] = another dose, or the depositor's remark. This is a sample that favours compounds with a hit; in the whole collection about 9.5% have one here. Unless noted, calls follow the shape of the dose curve; as a rule, active = well fitted inhibition curve with a large enough effect; inconclusive = small, poorly fitted or top-dose-only effect, or another doubt; inactive = no such curve, though single readings can be large or run the other way. Potency is read from the fitted curve at half-maximal effect.

SMILES	Pf growth 48h	NS1 function inh	RE007 growth inh	Pf growth 96h	SARS PLP yeast
COC(=O)C1=C(c2ccc(F)cc2F)C[C@@H]2CC[C@H]1N2C(=O)NCc1ccc(C(F)(F)F)cc1	12µM*	nt	0%	?	-14%
Cc1ccccc1NC(=O)Cc1nc(COC(=O)c2ccc(Cl)c(S(N)(=O)=O)c2)cs1	?	nt	11%	13µM*	2%
O=C(COC(=O)c1ccc(Cl)c([N+](=O)[O-])c1)NC1CCCC1	10%	-1%	-3%	-4%	1%
O=C(COC(=O)Cc1ccsc1)Nc1cccc(F)c1	28%	nt	-20%	7%	4%
CCOCCCn1c(=NC(C)=O)c(C#N)cc2c(=O)n3ccccc3nc21	19%	-1%	?	4%	1%
CCN(CC(=O)Nc1ccccc1OC)C(=O)c1cc(S(=O)(=O)N2CCCCCC2)ccc1OC	?	nt	-4%	5.2µM*	7%
COc1ccc(C(NC(=O)/C=C/c2ccco2)c2ccc(OC)cc2)cc1	10µM*	16%	9%	2.3µM*	2%
CCC/C=C(\CCC)C(NC(=O)OCC(C)C)c1ccc(C(=O)OC)cc1 (stereo not given)	?	0%	17%	?	-9%
CCSc1ccc2cc(OC)ccc2[n+]1CC	0.74µM*	nt	?	?	0%
COc1ccccc1NC(=O)NC1CCS(=O)(=O)C1 (stereo not given)	39%	3%	16%	56%	-1%
CN(C(=O)Oc1cccc2cccnc12)c1ccccc1	-22%	-49%	3%	?	5%
COc1cccc2c(=O)n(CC(=O)NCCc3ccccc3)ccc12	1.9µM*	-4%	7%	3.3µM*	-1%
COc1cc2c(cc1OC)-c1c(OC)c(OC)cc3c1[C@H](C2)N(C)CC3	?	-3%	-13%	3.7µM*	1%
CCCCn1c(O)c(N=Nc2ccccc2O)c2ccccc21	6.6µM*	nt	-7%	42%	0%
Cc1nn(-c2ccccc2)c2sc(C(=O)NCCN3CCOCC3)cc12	?	-15%	14%	3.7µM*	-11%
NC1=NC(c2ccccc2C(F)(F)F)N(c2ccc(F)c(Cl)c2)C(N)=N1 (stereo not given)	1.9µM*	-4%	7%	9%	0%
COc1ccc(C(CNC(=O)c2ccc(S(=O)(=O)N3CCOCC3)cc2)N2CCCCC2)cc1 (stereo not given)	?	-2%	-1%	28%	-1%
CCOC(=O)C1(C(=O)OCC)NC(=O)CC1C(C)C (stereo not given)	nt	nt	14%	nt	nt
Cc1cc(Br)c2nc3c(c(C(=O)O)c2c1)CCCCC3	-3%	-2%	4%	8.3µM*	2%
CCCC(=O)Nc1ccc(S(=O)(=O)N2CCCC2)cc1	24%	0%	3%	nt	1%
C=C(Br)Cn1c(CCC)nc2ccccc21	-14%	-19%	-11%	10µM*	-3%
COc1ccc(-c2nnc(SC)o2)c(OC)c1	100%	-8%	3%	0%	1%
COc1cc(/C=N/NC(=O)c2cc(-c3cccn3C)n[nH]2)cc(OC)c1OC	6.6µM*	9%	3%	23%	7%
Cc1ccc(C)c(NC(=S)c2ccccn2)c1	12µM*	-34%	?	1µM*	8%
CCc1ccc(CN(C)C(=O)c2cc(S(=O)(=O)N3CCOCC3)ccc2N2CCCC2)cc1	12µM*	nt	6%	?	0%
CN(C(=O)c1ccccc1C(=O)OCC(=O)c1ccc(Br)cc1)c1ccccc1	?	nt	7%	12µM*	-4%
O=c1c2ccccc2nc(/C=C\c2ccccc2[N+](=O)[O-])n1-c1ccccc1O	6.6µM*	8%	1%	?	0%
CCc1cc(-c2nnn(CCC3COCCO3)c2CC)ccc1-c1cn(Cc2ccccc2)nn1 (stereo not given)	nt	nt	-13%	nt	nt
CCC1=C([N+](=O)[O-])C(c2ccc3c(c2)OCO3)NC(=O)N1 (stereo not given)	18%	14%	2%	-6%	1%
